Laboratory results as given in PubChem BioAssay (EPA / NIEHS).
Where “and” joins values, the source holds several entries; their conditions need not be identical. Equal values may be shown once. Records with an inconclusive call do not appear. A structure can be active in one record and inactive in another. Calls of active or inactive are those of the source. How the source made its calls, unless noted: active means hit-call score of the fitted dose curve at least 0.9, where 1 is the maximum; inactive means score below 0.9.

Columns and labels:
[1] = read-out: Nuclear factor erythroid 2-related factor 2 (Homo sapiens) (UniProt Q16236); test: LTEA_HepaRG_NFE2L2: Life Technologies and Expression Analysis (LTEA) Assay for Nuclear factor erythroid 2-related factor 2 (NFE2L2) Transcription Factor using HepaRG (AID 2283527); details: mRNA level, 48 h; actives raise or lower the signal
How it was run: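 HepaRG, 48 h dosing, 8-pt half-log series from 100 uM in 0.5% DMSO, duplicates. Read-out: NFE2L2 mRNA by qRT-PCR (ACTB/GAPDH/POLR2A normalization). Bidirectional curve fit vs DMSO baseline.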

[2] = read-out: succinate dehydrogenase complex iron sulfur subunit B (SDHB), SDHB (gene 6390); test: LTEA_HepaRG_SDHB: Life Technologies and Expression Analysis (LTEA) Assay for succinate dehydrogenase complex iron sulfur subunit B (SDHB) using HepaRG (AID 2283528); details: mRNA level, 48 h; actives raise or lower the signal
How it was run: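 Readout is SDHB transcript level by qRT-PCR, normalised to three housekeeping genes and fitted bidirectionally against 0.5% DMSO vehicle. Human HepaRG cells were treated for 48 h at up to 100 uM.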

[3] = read-out: Signal transducer and activator of transcription 3 (Homo sapiens) (UniProt P40763); test: LTEA_HepaRG_STAT3: Life Technologies and Expression Analysis (LTEA) Assay for Signal transducer and activator of transcription (STAT3) using HepaRG (AID 2283529); details: mRNA level, 48 h; actives raise or lower the signal
How it was run: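 HepaRG, 48 h exposure, 8-pt half-log series (top 100 uM), 0.5% DMSO vehicle, duplicates. Readout: STAT3 transcript by Fluidigm qRT-PCR, housekeeping-normalized; bidirectional fit vs DMSO baseline.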

[4] = read-out: solute carrier (SLCO1B1), SLCO1B1 (gene 10599); test: LTEA_HepaRG_SLCO1B1: Life Technologies and Expression Analysis (LTEA) Assay for solute carrier (SLCO1B1) using HepaRG (AID 2283530); details: mRNA level, 48 h; actives raise or lower the signal
How it was run: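 Gain or loss of SLCO1B1 mRNA is fitted against the 0.5% DMSO vehicle in human HepaRG liver cells treated 48 h at up to 100 uM in half-log steps. Expression comes from qRT-PCR normalized to endogenous controls.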

[5] = read-out: sulfotransferase 2A1 (SULT2A1), SULT2A1 (gene 6822); test: LTEA_HepaRG_SULT2A1: Life Technologies and Expression Analysis (LTEA) Assay for sulfotransferase 2A1 (SULT2A1) using HepaRG (AID 2283531); details: mRNA level, 48 h; actives raise or lower the signal
How it was run: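 Cells were plated and cultured 48 h, switched to serum-free induction medium, then dosed in duplicate for 48 h (8 concentrations, max 100 uM). RNA was isolated and SULT2A1 expression measured by qRT-PCR; gain or loss of signal fitted relative to DMSO.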

[6] = read-out: Transforming Growth Factor (TGFA), TGFA (gene 7039); test: LTEA_HepaRG_TGFA: Life Technologies and Expression Analysis (LTEA) Assay for Transforming Growth Factor (TGFA) using HepaRG (AID 2283532); details: mRNA level, 48 h; actives raise or lower the signal
How it was run: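 qRT-PCR read-out of TGFA transcript, normalized to three housekeeping genes, fitted bidirectionally against 0.5% DMSO baseline. Human HepaRG cultures received chemicals for 48 h at eight half-log concentrations, top 100 uM.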

[7] = read-out: Transforming Growth Factor (TGFB1), TGFB1 (gene 7040); test: LTEA_HepaRG_TGFB1: Life Technologies and Expression Analysis (LTEA) Assay for Transforming Growth Factor (TGFB1) Transporter using HepaRG (AID 2283533); details: mRNA level, 48 h; actives raise or lower the signal
How it was run: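 Expression change of TGFB1 in human HepaRG cells is measured after a 48 h chemical exposure, up to 100 uM in 0.5% DMSO vehicle. Curves are fitted in both directions relative to the DMSO baseline.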

[8] = read-out: Tumor necrosis factor receptor 1 (TNFRSF1A), TNFRSF1A (gene 7132); test: LTEA_HepaRG_TNFRSF1A: Life Technologies and Expression Analysis (LTEA) Assay for Tumor necrosis factor receptor 1 (TNFRSF1A) using HepaRG (AID 2283535); details: mRNA level, 48 h; actives raise or lower the signal
How it was run: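 Expression of TNFRSF1A in human HepaRG liver cells was measured by qRT-PCR 48 h after chemical dosing (maximum 100 uM). Bidirectional curve fitting used 0.5% DMSO as baseline.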

[9] = read-out: Thyroid Hormone Responsive (THRSP), THRSP (gene 7069); test: LTEA_HepaRG_THRSP: Life Technologies and Expression Analysis (LTEA) Assay for Thyroid Hormone Responsive (THRSP) using HepaRG (AID 2283536); details: mRNA level, 48 h; actives raise or lower the signal
How it was run: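 qRT-PCR read-out (Fluidigm TaqMan), housekeeping-normalized (ACTB/GAPDH/POLR2A). HepaRG, 48 h chemical exposure, 8-pt half-log series from 100 uM in 0.5% DMSO, duplicates. Bidirectional curve fit vs 0.5% DMSO baseline.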

[10] = read-out: Cellular tumor antigen p53 (Homo sapiens) (UniProt P04637); test: LTEA_HepaRG_TP53: Life Technologies and Expression Analysis (LTEA) Assay for Tumor Protein P53 (TP53) using HepaRG (AID 2283537); details: mRNA level, 48 h; actives raise or lower the signal
How it was run: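 Read-out is TP53 transcript level by microfluidic qRT-PCR, normalised to three housekeeping genes and fitted bidirectionally against DMSO. Human HepaRG cells received compounds for 48 h, highest concentration 100 uM.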

[11] = read-out: UDP glucuronosyltransferase (UGT1A1), UGT1A1 (gene 54658); test: LTEA_HepaRG_UGT1A1: Life Technologies and Expression Analysis (LTEA) Assay for UDP glucuronosyltransferase (UGT1A1) using HepaRG (AID 2283538); details: mRNA level, 48 h; actives raise or lower the signal
How it was run: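 Cells are plated, cultured 48 h, switched to serum-free induction medium, then dosed 48 h at eight concentrations (max 100 uM, 0.5% DMSO). RNA is isolated and UGT1A1 expression measured by qRT-PCR; changes versus DMSO are fitted in both directions.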

[12] = read-out: X-box binding protein 1 (XBP1), XBP1 (gene 7494); test: LTEA_HepaRG_XBP1: Life Technologies and Expression Analysis (LTEA) Assay for X-box binding protein 1 (XBP1) using HepaRG (AID 2283540); details: mRNA level, 48 h; actives raise or lower the signal
How it was run: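 Human HepaRG monolayers receive test chemical for 48 h across an eight-point half-log series starting at 100 uM. XBP1 mRNA gain or loss is scored against DMSO by qRT-PCR.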

[13] = LTEA_HepaRG_LDH_cytotoxicity: Cytotoxicity Assessment in the Life Technologies and Expression Analysis (LTEA) Assay (AID 2283563; active means hit-call score of the fitted dose curve at least 0.9, where 1 is the maximum;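 on AC50: LDH activity released into spent culture medium as a marker of cell death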)
How it was run: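 Human HepaRG hepatic cells are treated with test chemicals for 48 h at up to 100 uM in 0.5% DMSO. Cytotoxicity is scored from medium LDH against the vehicle control.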

[14] = ATG_XTT_Cytotoxicity: Cytotoxicity Assessment in the Attagene TRANS-FACTORIAL HepG2 Assay (AID 2283584; active means hit-call score of the fitted dose curve at least 0.9, where 1 is the maximum)
How it was run: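 Transfect HepG2 with GAL4-UAS reporter units, dose compound, incubate 24 h, then measure viable cell number by XTT. Fit concentration response against DMSO baseline.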

[15] = TOX21_p53_BLA_p2_viability: Viability Assessment in the Tox21 HCT-116 p53 Agonism Beta-lactamase Assay, Phase 2 (AID 2283591; active means hit-call score of the fitted dose curve at least 0.9, where 1 is the maximum;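 further: compound exposure lasted 16 h at 37 °C; actives lower the ATP signal meaning cytotoxicity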)
How it was run: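 HCT116 p53-bla cells, 4000/well, dosed after 5 h plating (217-fold dilution of DMSO stocks) and incubated 16 h at 37C. Viability taken as cellular ATP by CellTiter-Glo luminescence after 30 min RT; signal loss marks cytotoxicity.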

[16] = molecular target: Cellular tumor antigen p53 (Homo sapiens) (UniProt P04637); test: TOX21_p53_BLA_p2_ratio: Tox21 HCT-116 p53 Agonism Beta-lactamase Assay, Ratio, Phase 2 (AID 2283592; active means hit-call score of the fitted dose curve at least 0.9, where 1 is the maximum)
Sequence of Cellular tumor antigen p53 (Homo sapiens) (P04637 whole entry, looked up): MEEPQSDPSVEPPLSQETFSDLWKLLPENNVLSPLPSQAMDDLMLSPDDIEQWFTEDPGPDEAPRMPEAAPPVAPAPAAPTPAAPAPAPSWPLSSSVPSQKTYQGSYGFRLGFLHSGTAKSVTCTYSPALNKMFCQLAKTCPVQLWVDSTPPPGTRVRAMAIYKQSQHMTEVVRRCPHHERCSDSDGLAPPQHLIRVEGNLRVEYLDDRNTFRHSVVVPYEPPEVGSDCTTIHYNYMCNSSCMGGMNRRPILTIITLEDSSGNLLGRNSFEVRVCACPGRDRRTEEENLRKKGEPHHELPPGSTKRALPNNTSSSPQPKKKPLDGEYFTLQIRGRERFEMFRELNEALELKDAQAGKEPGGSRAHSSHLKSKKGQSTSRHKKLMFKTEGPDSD
How it was run: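 Cleaved-to-uncleaved substrate ratio (460 vs 530 nm) measured in HCT116 cells with an inducible beta-lactamase reporter linked to p53 activity. Compounds incubated 16 h at 37C before 2 h room-temperature CCF4-AM loading.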

[17] = TOX21_p53_BLA_p3_viability: Viability Assessment in the Tox21 HCT-116 p53 Agonism Beta-lactamase Assay, Phase 3 (AID 2283593; active means hit-call score of the fitted dose curve at least 0.9, where 1 is the maximum;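 further: cells exposed to compound for 16 h before reading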)
How it was run: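 HCT116 cells, 4000/well, dosed 5 h after plating by pin transfer (217-fold dilution from DMSO stock) and incubated 16 h at 37C, 5% CO2. Viability read as ATP luminescence with CellTiter-Glo after 30 min at room temperature.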

[18] = molecular target: Cellular tumor antigen p53 (Homo sapiens) (UniProt P04637); test: TOX21_p53_BLA_p3_ratio: Tox21 HCT-116 p53 Agonism Beta-lactamase Assay, Ratio, Phase 3 (AID 2283596; active means hit-call score of the fitted dose curve at least 0.9, where 1 is the maximum)
How it was run: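 Cells were seeded at 4000/well, rested 5 h at 37C, then dosed with DMSO compound solutions (217-fold dilution) for 16 h. CCF4-AM substrate was loaded for 2 h at room temperature, and the 460/530 nm emission ratio was fitted for gain of signal versus DMSO.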

[19] = read-out: UDP glucuronosyltransferase (UGT1A6), UGT1A6 (gene 54578); test: LTEA_HepaRG_UGT1A6: Life Technologies and Expression Analysis (LTEA) Assay for UDP glucuronosyltransferase (UGT1A6) using HepaRG (AID 2283539); details: mRNA level, 48 h; actives raise or lower the signal
How it was run: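 Endpoint is UGT1A6 transcript induction or loss in a human liver cell line, quantified by TaqMan qRT-PCR 48 h after dosing. Concentrations ran from 100 uM downward in half-log steps in 0.5% DMSO; activity was fitted in both directions versus vehicle.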

TIMP1, TIMP1 (gene 7076) = test: LTEA_HepaRG_TIMP1: Life Technologies and Expression Analysis (LTEA) Assay for TIMP1 using HepaRG (AID 2283534); details: mRNA level, 48 h; actives raise or lower the signal
How it was run: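 We dosed human liver HepaRG cultures for 48 hours with up to 100 uM test chemical and measured TIMP1 expression by qRT-PCR. Activity in either direction is fitted relative to the 0.5% DMSO vehicle.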

Measured: AC50

Sequence of Nuclear factor erythroid 2-related factor 2 (Homo sapiens) (Q16236 whole entry, looked up): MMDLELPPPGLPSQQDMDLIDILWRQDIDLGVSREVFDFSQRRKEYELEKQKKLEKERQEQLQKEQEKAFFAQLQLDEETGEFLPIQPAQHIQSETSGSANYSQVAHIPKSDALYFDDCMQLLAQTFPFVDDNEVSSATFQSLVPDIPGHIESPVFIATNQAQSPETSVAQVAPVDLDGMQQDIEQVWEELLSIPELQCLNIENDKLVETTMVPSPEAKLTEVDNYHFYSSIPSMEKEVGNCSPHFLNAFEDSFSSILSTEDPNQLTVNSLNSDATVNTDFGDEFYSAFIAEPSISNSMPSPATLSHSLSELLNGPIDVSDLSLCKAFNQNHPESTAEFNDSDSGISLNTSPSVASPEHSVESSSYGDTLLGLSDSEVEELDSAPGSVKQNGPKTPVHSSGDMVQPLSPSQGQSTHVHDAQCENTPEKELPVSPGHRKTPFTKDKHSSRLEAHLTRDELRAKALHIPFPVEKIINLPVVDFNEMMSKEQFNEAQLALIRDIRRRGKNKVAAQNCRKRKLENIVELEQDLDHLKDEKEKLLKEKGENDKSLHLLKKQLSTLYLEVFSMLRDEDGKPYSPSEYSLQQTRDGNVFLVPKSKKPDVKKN
Sequence of Signal transducer and activator of transcription 3 (Homo sapiens) (P40763 whole entry, looked up): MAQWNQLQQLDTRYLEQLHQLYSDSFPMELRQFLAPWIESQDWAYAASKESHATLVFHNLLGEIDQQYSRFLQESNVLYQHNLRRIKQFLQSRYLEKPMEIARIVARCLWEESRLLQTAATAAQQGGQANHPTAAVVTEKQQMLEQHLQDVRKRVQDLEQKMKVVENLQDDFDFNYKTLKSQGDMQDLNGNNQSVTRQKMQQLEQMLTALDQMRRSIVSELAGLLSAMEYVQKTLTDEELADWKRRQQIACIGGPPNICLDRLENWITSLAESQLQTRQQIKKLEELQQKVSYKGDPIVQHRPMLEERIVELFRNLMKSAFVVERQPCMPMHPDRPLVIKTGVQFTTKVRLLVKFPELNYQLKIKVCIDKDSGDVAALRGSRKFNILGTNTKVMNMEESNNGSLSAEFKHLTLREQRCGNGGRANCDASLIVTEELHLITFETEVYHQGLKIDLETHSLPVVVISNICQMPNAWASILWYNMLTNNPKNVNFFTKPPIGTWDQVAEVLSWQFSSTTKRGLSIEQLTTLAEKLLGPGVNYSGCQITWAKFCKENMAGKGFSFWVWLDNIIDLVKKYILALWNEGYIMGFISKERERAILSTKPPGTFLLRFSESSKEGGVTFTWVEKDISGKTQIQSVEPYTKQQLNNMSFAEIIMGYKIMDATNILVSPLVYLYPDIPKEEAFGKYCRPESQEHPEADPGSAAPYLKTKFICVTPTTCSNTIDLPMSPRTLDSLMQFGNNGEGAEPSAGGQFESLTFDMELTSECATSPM

CC1(C)NC(=O)NC1=O
not listed: [19] | TIMP1, TIMP1 (gene 7076)
inactive: all other assays above

CC(=O)OC/C=C(\C)CCC=C(C)C
not listed: [17] | [19] | TIMP1, TIMP1 (gene 7076)
inactive: all other assays above

CCCc1cc(=O)[nH]c(=S)[nH]1
not listed: [14] | [19] | TIMP1, TIMP1 (gene 7076)
inactive: all other assays above

Cc1cccc([N+](=O)[O-])c1C
not listed: [14] | [19] | TIMP1, TIMP1 (gene 7076)
inactive: all other assays above

Cc1ccc(C)c(C)c1
not listed: [19] | TIMP1, TIMP1 (gene 7076)
inactive: all other assays above

COc1cc(S(=O)(=O)O)c(C)cc1N=Nc1c(O)ccc2cc(S(=O)(=O)O)ccc12
not listed: [13] | [15] | [17] | TIMP1, TIMP1 (gene 7076)
inactive: all other assays above

Cc1cc(=O)[nH]c(=S)[nH]1
not listed: [14] | TIMP1, TIMP1 (gene 7076)
inactive: all other assays above

COc1cc(C=O)ccc1O
not listed: [19] | TIMP1, TIMP1 (gene 7076)
inactive: all other assays above

CCCCOC(=O)CCCCCCCCC(=O)OCCCC
not listed: [14] | [15] | [18] | TIMP1, TIMP1 (gene 7076)
inactive: all other assays above

COc1cc(/C=C/C(=O)CC(=O)/C=C/c2ccc(O)c(OC)c2)ccc1O
inactive: [14] | [15] | [17]
active: [15] 82.2 µM and 34.1 µM | [16] 2.06 µM and 36 µM and 6.79 µM | [17] 57.5 µM and 19.8 µM | [18] 13.6 µM and 35.3 µM and 6.9 µM

C=CCOC(=O)c1ccccc1C(=O)OCC=C
not listed: [17] | [19] | TIMP1, TIMP1 (gene 7076)
inactive: all other assays above

CC(C)c1ccc(C(=O)N=C(N)N)cc1S(C)(=O)=O
active: [1] 7.8 µM | [6] 0.555 µM | [7] 0.403 µM | [8] 0.337 µM | [9] 37.2 µM | [10] 0.457 µM | [11] 10.2 µM | [12] 0.288 µM
not listed: [14] | [15] | [18] | TIMP1, TIMP1 (gene 7076)
inactive: all other assays above

O=C(N[C@@H](Cc1ccccc1)[C@@H](O)C(=O)N1C[C@@H](O)[C@@H](O)C1)c1cc2cc(Cl)ccc2[nH]1
active: [9] 88.6 µM | [10] 50 µM | [12] 50 µM
not listed: [7] | [14]
inactive: all other assays above

O=[N+]([O-])C(CO)(CO)CO
not listed: [1] | [14] | [18] | [19] | TIMP1, TIMP1 (gene 7076)
inactive: all other assays above

CNCc1cc(F)ccc1Oc1ccc(Cl)c(Cl)c1
active: [4] 82.6 µM | [5] 84.2 µM | [11] 82.8 µM | [19] 74 µM | [13] 81.7 µM
not listed: [14] | [15] | TIMP1, TIMP1 (gene 7076)
inactive: all other assays above

CNC(=O)[C@H]1O[C@@H](n2cnc3c(NCc4cc(Cl)ccc4OCc4cc(C)no4)ncnc32)[C@H](O)[C@@H]1N
not listed: [14] | [15] | [19] | TIMP1, TIMP1 (gene 7076)
inactive: all other assays above

CC(=O)OCCOCCOCCOC(C)=O
not listed: [19] | TIMP1, TIMP1 (gene 7076)
inactive: all other assays above
